Bioassay records deposited in PubChem BioAssay by The Scripps Research Institute Molecular Screening Center.
Shown are actives, neighbours in structure and some others; about 1.1% of the full set was active somewhere.
HTR5A ag: HTR5A agonism, opioid heterodimer counter-screen | P47898 | HTR5A agonist assay, luminescence, cell-based | activation, % at 9.3 µM | actives 0.61% (n = 340,000); in the data active = activation mostly above about 9.5%, no sharp cut-off; inactive = mostly below about 7.6%;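 note: 0% = cells with vehicle only and 100% = reference agonist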
Target sequence (P47898 whole entry, looked up): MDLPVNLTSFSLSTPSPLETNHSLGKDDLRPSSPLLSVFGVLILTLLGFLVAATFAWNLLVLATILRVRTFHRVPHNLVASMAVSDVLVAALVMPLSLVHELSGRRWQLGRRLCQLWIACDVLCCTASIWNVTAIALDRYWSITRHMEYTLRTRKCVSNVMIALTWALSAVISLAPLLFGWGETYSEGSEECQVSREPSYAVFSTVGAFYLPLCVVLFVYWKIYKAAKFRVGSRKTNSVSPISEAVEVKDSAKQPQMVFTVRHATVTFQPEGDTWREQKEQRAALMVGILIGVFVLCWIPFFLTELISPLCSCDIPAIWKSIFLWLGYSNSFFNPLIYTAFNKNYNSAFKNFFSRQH
OPRM1-OPRD1 ag: OPRM1-OPRD1 heterodimerization agonism; actives 0.3% (n = 340,000); cells, luminescence; P35372+P41143; activation, % at 9.3 µM;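 note: 0% = vehicle-treated cells and 100% = reference agonist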
HTR5A inv ctr: inverse agonist of human HTR5A in OPRM1-OPRD1 counter-screen; P47898; HTR5A cell line, luminescence, inverse agonism; inhibition, % at 9.3 µM; actives 0.083% (n = 340,000); in the data active = inhibition mostly above about 23%, no sharp cut-off; inactive = mostly below about 18%;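 note: 0% = cells with DMSO and 100% = no-cell wells with DMSO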
MOR-DOR inv ag: inverse agonists of human mu-delta opioid receptor heterodimerization; P35372+P41143; cell-based MOR-DOR heterodimer luminescence, inverse agonism; actives 0.21% (n = 340,000); inhibition, % at 9.3 µM; in the data active = inhibition above about 22%, passing the limit was not always enough;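 note: 0% = cells with DMSO and 100% = wells without cells with DMSO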
OPRM1-D1 ag cf: confirmation of human OPRM1-OPRD1 heterodimerization agonists | shares compounds with OPRM1-OPRD1 ag | cells, MOR-DOR heterodimerization, luminescence complementation | activation, % at 9.3 µM | actives 45% (n = 830) | AID 504904;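 note: 0% = vehicle-treated cells and 100% = reference agonist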
HTR5A ag ctr2: counter-screen for OPRM1-OPRD1 agonists: human HTR5A agonism | activation, % at 9.3 µM | HTR5A agonist counterscreen, cell luminescence | actives 8% (n = 830) | shares compounds with OPRM1-OPRD1 ag; in the data active = activation above about 17%;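 note: 0% = vehicle-treated cells and 100% = reference agonist response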
Numbers without * were called inactive; / = no result shown. Cut-off read from the data, not from the text of the source, unless noted: active = activation above about 18%; inactive = the rest.

SMILES | HTR5A ag | OPRM1-OPRD1 ag | HTR5A inv ctr | MOR-DOR inv ag | others
O=C(O)C1C2c3ccccc3C(O)C1(C(=O)O)c1ccccc12 (centres undefined) | -5 | -2 | 17 | 11
Cc1cccc(CCNCc2cc3ccc(C)cc3[nH]c2=O)c1 | 12* | -1 | -43 | 5
Cc1ccnc(NC(=O)CCCc2ccc(N(CCCl)CCCl)cc2)n1 | -2 | -2 | 9 | 12
Cc1ccc(-n2c(O)c(C=NCCN3CCNCC3)c(=O)[nH]c2=S)cc1 | -1 | -1 | 2 | 5
Cc1cc(NC(=O)CCl)nn1C | 6 | 91* | -18 | -469 | OPRM1-D1 ag cf=1;HTR5A ag ctr2=2
CC(C)c1ccc(-n2c(O)c(C=NCCN3CCNCC3)c(=O)[nH]c2=S)cc1 | 10* | 1 | -39 | -4
CN(C)c1ccc(C(=O)N/N=C/C23CC[C@@H](O)CC2(O)CC[C@@H]2[C@@H]3CCC3(C)C(C4=CC(=O)OC4)CCC23O)cc1 (some centres undefined) | 35* | 59* | 6 | -301
COc1ccc(C(=O)N/N=C/C23CC[C@@H](O)CC2(O)CC[C@@H]2[C@@H]3CCC3(C)C(C4=CC(=O)OC4)CCC23O)cc1 (some centres undefined) | 30* | 34* | 19 | -169
COC1C(C)OC(OC2CC(C)(O)Cc3cc4c(c(O)c32)C(=O)c2c(O)cc3c(c2C4=O)OC2OC3(C)C(O)C(N(C)C)C2O)C(OC)C1(C)OC (centres undefined) | -2 | 6 | 6 | -26
Cc1ccc2[nH]c(C)c(CCNCc3ccco3)c2c1 | -1 | 0 | 5 | -2
Cc1cc(C)cc(N2C(=O)NC(=O)/C(=C\c3cccn3-c3ccc(Cl)cc3)C2=O)c1 | 14* | 1 | -51 | -7
COc1ccc(CNCCc2c[nH]c3ccccc23)c(OC)c1C | 7 | 21* | -25 | -95 | OPRM1-D1 ag cf=48*;HTR5A ag ctr2=15
CC(=O)OC1CC(OC2C(O)CC(OC3C(O)CC(OC4CCC5(C)C(CCC6C5CCC5(C)C(C7=CC(=O)OC7)CCC65O)C4)OC3C)OC2C)OC(C)C1OC1OC(CO)C(O)C(O)C1O (centres undefined) | 37* | 68* | -146 | -349
OCC(Cl)CCl (centres undefined) | -3 | -3 | 12 | 18
CC(=O)C1CCC2(O)C3CCC4=CC(=O)CCC4(C)C3CCC12C (centres undefined) | -2 | -4 | 9 | 19
COc1ccc(-n2c(/C=C/c3ccc(O)cc3)nc3ccccc3c2=O)cc1 | 10.0* | 1 | -38 | -5
N#Cc1cc2c(nc1SCC(=O)Nc1ccc(Cl)cc1)C1CCN2CC1 | 12* | 1 | -2 | -4
N#Cc1ccc(NC(=O)CN2CCN(C(=O)c3cccs3)CC2)cc1Cl | -4 | 0 | 9 | 2
CN1CC[C@]23c4c5ccc(O)c4OC2[C@H](O)C=CC3[C@H]1C5 (some centres undefined) | 0 | / | -1 | / | HTR5A ag ctr2=5
O=c1c2ccccc2nc(/C=C/c2ccc(O)cc2)n1-c1ccc(O)cc1 | -3 | 3 | 11 | -12
CCOP(=O)(CCP(=O)(OCC)OCC)OCC.C[CH2][Sn]([Cl])([Cl])[CH2]C | -4 | -5 | 14 | 22
C#CC1(O)C=CC2C3CCC4=CC(=O)CCC4C3CCC21CC (centres undefined) | -3 | 1 | 10 | -3
CC12CC[C@H]3[C@@H](CCC4(O)C[C@H](O)CCC34/C=N/NC(=O)c3ccccc3F)C1(O)CCC2C1=CC(=O)OC1 (some centres undefined) | 11 | 13 | 9 | -64
N#Cc1cc2c(nc1SCC(=O)Nc1cc(Cl)ccc1Cl)C1CCN2CC1 | 0 | -1 | -1 | 3
Cc1cc(C)cc(N2C(=O)NC(=O)/C(=C\c3cccn3-c3ccccc3)C2=O)c1 | 12 | 1 | -23 | -7
SMILES | HTR5A ag | OPRM1-OPRD1 ag | HTR5A inv ctr | MOR-DOR inv ag | others
C#CC1(O)CCC2C3CCC4=CC(=O)CCC4=C3C=CC21C (centres undefined) | 11* | 0 | -43 | 2
COc1ccc(CN(CCc2c[nH]c3ccccc23)Cc2ccc(OC)cc2)cc1 | 8 | 5 | -31 | -23
O=c1c2ccccc2nc(/C=C/c2ccc(O)cc2)n1-c1cccc(O)c1 | 9.8* | -2 | -25 | 12
Cc1cc(N2CCN(C)CC2)nc2ccccc12 | 9.1* | 0 | -34 | 1
CCOP(=S)(OCC)Oc1cc(C)nc(C(C)C)n1 | -1 | 0 | 2 | 1
CC(C)(C)C(=O)N1Cc2ccccc2-n2nncc2C1 | 3 | -2 | -12 | 11
COc1ccc(C(CN(C)C)C2(O)CCCCC2)cc1 (centres undefined) | -3 | -2 | -18 | 12
Nc1nc(N)c2cnnn2n1 | 0 | -2 | 0 | 9
C[C@@H]1O[C@@H](O[C@@H]2C=C3CC[C@@H]4C(CC[C@]5(C)[C@@H](c6ccc(=O)oc6)CC[C@]45O)[C@@]3(C)CC2)[C@H](O)[C@H](O)[C@H]1O (some centres undefined) | 22* | 68* | -65 | -393
Cc1ccccc1-c1ccc2n1Cc1cnnn1-c1ccccc1-2 | 1 | 2 | -5 | -11
NCCc1c[nH]c2ccccc12 | 50* | 2 | -7 | -11
CN1CCC23c4c5ccc(O)c4O[C@@H]2[C@H](O)C=CC3C1C5 (some centres undefined) | -2 | / | 5 | /
CC(=O)NCCc1c[nH]c2ccccc12 | 0 | 0 | 9 | -1
CC12CCC(=O)C=C1CC(N1CC1)C1C2CCC2(C)C(O)CCC12 (centres undefined) | 5 | -3 | -18 | 14
CCOc1cccc(CNCCc2c(C)[nH]c3ccc(OC(F)(F)F)cc23)c1O | 16* | 20* | -63 | -111
C[C@@H]1O[C@@H](O[C@H]2C[C@@H](O)[C@]3(CO)[C@H]4[C@H](O)C[C@]5(C)[C@@H](C6COC(=O)C6)CC[C@]5(O)[C@@H]4CC[C@]3(O)C2)[C@H](O)[C@H](O)[C@H]1O (some centres undefined) | 27 | 73* | -81 | -404
c1coc(CNCCc2c[nH]c3ccccc23)c1 | 13* | -2 | -50 | 9
Cc1ccc(C(=O)Nc2ccc(Cl)cc2C(=O)c2ccccc2)cc1 | 11* | 7 | -39 | -43
CCN1/C(=C\C=C\C2=[N+](CC)c3ccccc3C2(C)C)C(C)(C)c2ccccc21 | -11 | 8 | 38* | -53
CC12CC[C@H]3[C@@H](CCC4(O)C[C@H](O)CCC34/C=N/NC(=O)c3ccccc3O)C1(O)CCC2C1=CC(=O)OC1 (some centres undefined) | 9 | 35* | -30 | -184 | OPRM1-D1 ag cf=9;HTR5A ag ctr2=0
S=c1[nH]c2ccccc2[nH]1 | 10* | -3 | -29 | 16
